# Tau fluor cs = counter-screen for tau fibril formation inhibitors | tau K18 P301L Alexa594 fluorescence, heparin fibrillization | Potency, µM (top dose mostly 57.7 µM), for inactives: at the top dose activity change, negative = decrease | actives 0.93% (n = 280,000); further: potency means the concentration at half of the fitted maximal effect; nearly all actives have a fitted effect of over 55% in size
#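 Human tau K18 P301L (15 uM unlabeled, 0.24 uM Alexa 594-labeled) in 100 mM sodium acetate pH 7 with 20 uM heparin, 6 hr at 37 C. ThT 30 uM added, 1 hr ambient; Alexa 594 FP and total fluorescence read at 555/632 nm.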
# Coupling enz = inhibits coupling enzyme system, counter-screen for aldolase hits | coupling enzyme system counterscreen, AmpLite Red fluorescence | AID 2472 | actives 0.67% (n = 290,000) | activity change, negative = inhibition, % at 58.2 µM, hits read low; in the data active means activity change below about -30%
#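 Coupling enzymes only (glyceraldehyde-3-phosphate) + compound, at 57.5 uM final, 10 min RT; add substrate/coupling/AmpLite Red mix, 20 min RT; fluorescence ex 525/em 598 nm. Actives flag coupling-system interference.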
# Tau fibril ThT = inhibitors of human tau fibril formation, thioflavin T binding; actives 2.1% (n = 270,000); P10636; Potency, µM (doses to about 57.4 µM), without a hit: top-dose activity, negative = inhibition, actives largely listed as inhibitors; recombinant tau K18 P301L (four-repeat tau fragment), heparin-induced fibrillization, ThT fluorescence; further: potency means the concentration at half of the fitted maximal effect; nearly all actives have a fitted effect of over 55% in size
# Target sequence (P10636 561-689 P618L limits assumed): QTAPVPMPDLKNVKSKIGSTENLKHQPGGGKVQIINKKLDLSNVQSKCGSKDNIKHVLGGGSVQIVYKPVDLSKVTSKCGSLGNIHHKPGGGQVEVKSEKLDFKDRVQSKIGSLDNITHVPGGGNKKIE
#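 K18 P301L tau (15 uM + 0.24 uM Alexa 594-tagged), heparin 20 uM, NaOAc pH 7, 6 h 37 C; ThT 30 uM, 1 h RT, ex 450/em 510 nm.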
# Sfp inh = inhibitors of Bacillus subtilis Sfp phosphopantetheinyl transferase. Biochemical Sfp PPTase activity, qHTS. Potency, µM, for inactives: largest response in the series, negative = inhibition, actives largely listed as inhibitors. actives 3.5% (n = 310,000). AID 1490;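 further: the enzyme is Sfp with the accession as filed and its product quenches rhodamine fluorescence; potency means the concentration at half of the fitted maximal effect; 0% = enzyme reaction without inhibitor and -100% = no enzyme wells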
#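 Sfp 15 nM + cpd, 15 min RT; start w/ rhodamine-CoA 5 uM, BHQ-2-YbbR 12.5 uM (final); 50 mM Hepes pH 7.6, 10 mM MgCl2, 0.01% NP-40, 0.01% BSA; read 525/598 nm at 0 and 30 min.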
# Tau fibril FP = tau fibrillization inhibition (FP); K18 P301L tau heparin fibrillization, Alexa594 FP, 6 h; Potency, µM (series often up to 57.7 µM), without a hit: at the top dose activity, negative = inhibition, usual class: inhibitors; actives 0.39% (n = 280,000); AID 1468; further: potency means the concentration at half of the fitted maximal effect; nearly all actives have a fitted effect of over 55% in size
#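 Human K18 P301L fragment (15 uM unlabeled plus 0.24 uM Alexa 594-labeled) in 100 mM sodium acetate pH 7 with compound, aggregation induced by 20 uM heparin for 6 hr at 37 C. ThT (30 uM) added for 1 hr, then Alexa 594 FP read.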
# * = called active by the depositor; ? = inconclusive; . = no result shown; ! = not active in a repeat; [ ] = another dose, or the depositor's remark. Rows were chosen to be rich in hits. Some 5.2% of all compounds tested hit in one or more screens of this group. Unless noted, the call rests on the fitted dose curve; in most records, active means well fitted curve in the direction sought with a large enough effect; inconclusive means small, poorly fitted or top-dose-only effect, or another doubt; inactive means no such curve, though single readings can be large; an effect the other way counts as inactive or inconclusive. Unless noted, on the % scale 0 is the no-effect control and ±100 the full control effect.
SMILES,Tau fluor cs,Coupling enz,Tau fibril ThT,Sfp inh,Tau fibril FP
CCc1ccccc1N1C(=O)N(CC(=O)c2ccc(OC)cc2)c2ccccc2S1(=O)=O,?,.,?,.,-18%
CCN(CC)c1ccc(N=Nc2nn(C)c(C)c2[N+](=O)[O-])cc1,?,-5,16µM*,-14%,10%
CC(=O)N(O)CCCCCNC(=O)CCC(=O)N(O)CCCCCNC(=O)CCC(=O)N(O)CCCCCN,-7%,0,1%,45µM*!,-5%
COCCN=C1Sc2nc3ccc(C)cc3cc2CN1Cc1cccs1,-17%,1,?,22µM*,9%
Cc1ccc2nc(-c3cccc(NC(=O)c4cccc5c(Cl)cccc45)c3)oc2c1,-16%,.,-7%,.,?
c1ccc(-c2ccc(N3CCCC4(CCNCC4)C3)cc2)cc1,.,3,.,28µM*,.
CC1=C(C(=O)Nc2ccccc2)C(c2ccncc2)C(C#N)=C(SCC(=O)NC(C)C)N1 (stereo not drawn),-10%,-1,-6%,?,-4%
O=c1c2cc(N3CCOCC3)ccc2[nH]c(=S)n1CCCN1CCCCC1,-7%,-38*,-10%,0%,-1%
Cc1sc(N/N=C/c2ccco2)nc1-c1ccccc1,?,-3,?,-4%,8%
CC1(C)CC(=O)C(C(C2=C(O)CC(C)(C)CC2=O)c2ccc(O)c([N+](=O)[O-])c2)=C(O)C1,-6%,-7,-15%,20µM*,3%
CC1(C)Cc2c(C#N)c(NCC3CCCO3)nc(-c3ccco3)c2CO1 (stereo not drawn),-7%,-7,?,7.9µM*,-2%
Cc1ccc(C)c(CNC(=O)C2CCCCN2S(=O)(=O)c2ccc(F)cc2)c1 (stereo not drawn),-9%,.,3%,.,-2%
CCOC(=O)c1nc(Nc2ccc(C(=O)OC(C)C)cc2)c2ccccc2n1,?,.,2%,.,?
CC1CCN(S(=O)(=O)c2nnc(NC(=O)c3ccc(C(C)C)cc3)s2)CC1,?,.,2.8µM*,.,?
CN(C)Cc1ccccc1-c1cc(Nc2ccccc2)ncn1,4%,0,6%,20%,0%
O=C(CN1c2ccccc2Sc2ccccc21)NNC(=O)Nc1ccc(Cl)cc1,5.6µM*[quencher],1,.,-17%,11%
CCN1C(=O)/C(=C2/C=Cc3ccccc3N2CC)SC1=S,?,-1,13µM*,-15%,11%
CC(=O)c1cccc(-n2c(CCC(=O)O)ccc2-c2cccs2)c1,-5%,9,?,8.9µM*,-6%
Fc1ccccc1Cc1noc(CN2CCC(OCc3cccnc3)CC2)n1,12%[2.34 µM],0,-15%,35µM*,-1%
CCCCSc1nnc2c(n1)OC(C(=O)c1ccccc1)Nc1ccccc1-2 (stereo not drawn),?,2,32µM*,-6%,?
CCCCCC/C(=N/O)c1ccccn1,-14%,2,-9%,4%,-12%
COc1ccc(S(=O)(=O)N2Cc3ccccc3CC2C(=O)Nc2cc(Cl)ccc2Cl)cc1 (stereo not drawn),-26%,.,9%,.,?
COc1ccccc1/C=C/C(=O)OC(C)CN1CCOCC1 (stereo not drawn),2%,-45*,-1%,-1%,1%
Cc1ccc(S(=O)(=O)/N=C(/Sc2ccccc2C(=O)O)c2ccccc2)cc1,.,.,.,79µM*,.
COc1ccc(NCc2cc3ccccc3[nH]c2=O)cc1,-14%,-17,?,7%,-2%
SMILES,Tau fluor cs,Coupling enz,Tau fibril ThT,Sfp inh,Tau fibril FP
Cc1ccc(N=Cc2sc(O)c3ccccc23)cc1,?,-9,-8%,32µM*,-10%
S=c1[nH]nc(COc2ccccc2)n1/N=C/c1ccc(Cl)c(Cl)c1,.,0,.,56µM*,.
CCOC(=O)c1sc(NCc2ccco2)c(-c2nc3ccccc3s2)c1N,?,0,?,?,4%
CCCc1cc(=O)n2[nH]c(-c3ccc(Cl)cc3)cc2n1,.,-4,.,8%,.
CCCOc1ccc(C(=O)Nc2cc3c(cc2N2CCCCC2)n(C)c(=O)n3C)cc1,-14%,.,?,.,1%
CCc1ccc2[nH]c(=O)c(C(c3nnnn3CC3CCCO3)N3CCN4CCCC4C3)cc2c1 (stereo not drawn),3%,-20,-3%,35µM*,0%
O=C1c2cccc3cc([N+](=O)[O-])cc(c23)C(=O)N1CCN1CCCC1,?,0,.,-2%,13%
COC(=O)c1c(C)nc2ccccc2c1C(=O)O,-7%,-4,-9%,8%,4%
CC(C)Sc1nc2c(c(=O)[nH]c(=O)n2C)n1Cc1ccc(Cl)cc1,1%,-1,-4%,-27%,-1%
CC(C)NC(=S)N/N=C/c1c[nH]c2ccccc12,?,-2,?,12%,?
COC(=O)C(C(=O)OC)[C@@H]1O[C@@]23COC=C[C@]2(C)[C@H]3c2ccccc21,-11%,-2,-8%,-7%,-4%
Clc1cccc(Cl)c1CNc1ccc(N2CCCC2)cc1,?,-14,7.9µM*,?,?
COc1ccc(Cl)cc1NC(=S)Nc1cccnc1,-17%,1,-6%,25µM*,-9%
N#Cc1c(N2CCN(C(=O)c3ccco3)CC2)nc(-c2ccccc2)c2c1CCCC2,2%,-2,-16%,45µM*,4%
Cc1nc(-n2nc(C)c(CCC(C)C)c2C)sc1C(=O)Nc1ccc(Br)cc1,-3%,.,-8%,.,-4%
CC(C)COC(=O)N1C(COCc2ccccc2)CCC=CS1(=O)=O (stereo not drawn),.,1,.,-3%,.
COC(=O)c1[nH]c2cc(C)ccc2c1NC(=O)CN1CCOCC1,-8%,5,-8%,24%,4%
CCSc1n[nH]c2nc3c(c(=O)n12)C1(CCCCC1)Cc1ccccc1-3,-18%,-2,-1%,-26%,1%
NC(=O)c1ccc2nc(-c3ccc(Oc4ccc(Cl)cc4)cc3)[nH]c2c1,.,-5,.,-16%,.
O=C(Nc1ccc(Br)cc1)C(Cc1ccccc1)NS(=O)(=O)c1cccc2nsnc12 (stereo not drawn),-13%,.,10%,.,-15%
CCOc1ccc(Br)cc1S(=O)(=O)Nc1ccc(C(=O)OCC(=O)Nc2ccc(C#N)cc2)cc1,?,-6,-5%,24%,25µM*
CC[N+](C)(CC)CC(=O)Nc1c(C)cccc1C,-4%,1,-10%,16%,7%
CSC1=NC(C)(C)C=C(/C=C/c2ccc(Cl)cc2)N1,-3%,-1,?,40µM*,2%
CC(=O)Nc1cccc(C(=O)OC(C(=O)c2ccc(C)cc2)c2ccccc2)c1 (stereo not drawn),?,.,13%,2%,14µM*
Cc1cc(C)c(C#N)c(SCc2ccccc2)n1,-16%,-3,-11%,?,-8%
CCc1cccc(NC(=O)Cn2cc(C(=O)c3ccncc3)c(=O)c3cc(C)c(C)cc32)c1,-27%,.,-14%,.,5%
